Reference: PubChem BioAssay (NCI)
The panel holds about 83,000 compounds, 20% with a hit somewhere; the sample as a whole holds those more often.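 Single-dose data. Exposure time 48 hours. Values below 10 considered active.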 Values without a mark were called inactive. Activity calls are given as the source filed them.

Key:
Assay in all cases: NCI-60 one-dose screen, 48 h (100 = growth as untreated, 0 = no growth, -100 = all killed)
Conditions in all cases: 10 µM unless noted
HCT-15 colon = test system: HCT-15 colon
HT29 colon = test system: HT29 colon
SNB-75 CNS = test system: SNB-75 CNS
SNB-19 CNS = test system: SNB-19 CNS
U251 CNS = test system: U251 CNS
PC-3 prostate = test system: PC-3 prostate
SK-MEL-5 melanoma = test system: SK-MEL-5 melanoma
UACC-62 melanoma = test system: UACC-62 melanoma
SK-MEL-28 melanoma = test system: SK-MEL-28 melanoma
SK-MEL-2 melanoma = test system: SK-MEL-2 melanoma
EKVX NSCLC = test system: EKVX NSCLC
SN12C renal = test system: SN12C renal
UO-31 renal = test system: UO-31 renal
TK-10 renal = test system: TK-10 renal
ACHN renal = test system: ACHN renal
CAKI-1 renal = test system: CAKI-1 renal
A498 renal = test system: A498 renal
CCRF-CEM leukemia = test system: CCRF-CEM leukemia
MOLT-4 leukemia = test system: MOLT-4 leukemia

SMILES	growth (HCT-15 colon)	growth (HT29 colon)	growth (SNB-75 CNS)	growth (SNB-19 CNS) [%]	growth (U251 CNS)	growth (PC-3 prostate) [%]	growth (SK-MEL-5 melanoma)	growth (UACC-62 melanoma)	growth (SK-MEL-28 melanoma)	growth (SK-MEL-2 melanoma) [%]	growth (EKVX NSCLC) [%]	growth (SN12C renal) [%]	growth (UO-31 renal)	growth (TK-10 renal)	growth (ACHN renal)	growth (CAKI-1 renal) [%]	growth (A498 renal)	growth (CCRF-CEM leukemia) [%]	growth (MOLT-4 leukemia)
Nc1nnc(-c2c[nH]c3ncc(Br)cc23)c(-c2c[nH]c3ccc(F)cc23)n1	25.3%	21.8%	33.7%	50.6	45.5%	58.6	0.13% (active)	15.6%	29.8%	25.3	41.5	38.8	42.8%	67%	40.8%	42.7	74%	42.7	9.73% (active)
N#Cc1ccc(C(=O)Nn2c(N)cc3ccccc3c2=O)cc1	103%	103%	111%	94.6	98%	94.6	99.4%	86.1%	104%	104	85.8	89.9	64.9%	119%	92.9%	78	113%	94.7	84.6%
Cn1cc(-c2nnc(N)nc2-c2c[nH]c3ccccc23)c2cccnc21	28.9%	17.2%	28.5%	51.6	41.6%	57.8	24.4%	33.9%	55%	24.3	62.3	50.6	48%	91.5%	56.9%	43.2	86.4%	34.6	26.7%
CC1CCCCN1CCCNC(=O)N/C(N)=N/c1nc2ccccc2s1 (configuration not stated)	-13.6% (active)	3.14% (active)	4.11% (active)	61.5	40.8%	31.6	-96.7% (active)	-84.2% (active)	-97% (active)	41.3	46.1	40.9	24.4%	70.1%	42.5%	24.6	104%	26.8	16.4%
C/C(=N\N=C\c1cc([N+](=O)[O-])ccc1Cl)c1ccc2c(c1)Nc1ccccc1S2	72.4%	72.2%	5.46% (active)	51.6	7.09% (active)	82.4	78.6%	69.6%	90.7%	90.5	48.5	12.4	-13.7% (active)	8.88% (active)	-43.5% (active)	31.3	6.23% (active)	55	44%
NC(=S)Nc1cccc(NC(N)=S)c1	95.1%	113%	97.6%	88.3	88.8%	102	91.4%	70.5%	104%	112	101	81.9	70%	107%	96.3%	79.7	101%	96.4	89.7%
COc1cc(-c2ccc(/C=N/NC(=O)c3[nH]c4ccc(Br)cc4c3-c3ccccc3)s2)cc(OC)c1OC	66%	93.6%	66.4%	63.9	63.4%	76.5	89.8%	84.5%	84.1%	104	73.7	92.6	96.9%	106%	75.6%	71.6	130%	73.2	79.1%
S=C(Nc1ccccc1)Nc1ccc(OCc2nc3ccccc3[nH]2)cc1	29.5%	25.4%	27.4%	39.8	34.5%	42	49.1%	33.6%	61.6%	24.6	46.3	47.1	30.4%	72.3%	24.6%	18.9	72.1%	28.9	19.8%
